Screening results as filed in PubChem BioAssay.
Most compounds without a hit are left out; they make up all but 3% or so of the library.
PAFAH1B2 FP inh: PAFAH1B2 enzyme inhibitors, primary screen, biochemical, fluorescence polarization, human. actives 1.2% (n = 340,000). AID 492953, 2010. recombinant PAFAH1B2, FP-rhodamine activity probe. inhibition, % at 3.39 µM. Platelet-activating factor acetylhydrolase IB subunit alpha2 (Homo sapiens), P68402;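 active = inhibition above the mean of all tested compounds plus 3 SD, cut at about 24% in these data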;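 also: 0% = enzyme with DMSO and 100% = wells lacking PAFAH1B2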
pPAFAH FP inh: pPAFAH enzyme inhibitors, primary screen, biochemical, fluorescence polarization, human; Platelet-activating factor acetylhydrolase (Homo sapiens), Q13093; recombinant pPAFAH, FP-rhodamine probe fluorescence polarization; inhibition, % at 3.39 µM; actives 1.5% (n = 330,000);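 active = inhibition above the mean inhibition across the screen plus 3 SD, cut at about 25% in these data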;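 also: inhibitors block binding of the rhodamine activity-based probe so polarization drops; 0% = enzyme with DMSO and 100% = wells lacking pPAFAH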
DAGLB inhibitor: DAGLB lipase inhibitors, primary screen, biochemical, fluorescence, HTS; HEK293T DAGLB membrane lysate, EnzChek fluorogenic substrate; inhibition, % at 5.17 µM; actives 0.059% (n = 340,000); AID 504411, 2011; in the data active = inhibition above about 34%;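 also: 0% = enzyme with vehicle and 100% = wells lacking enzyme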
Target sequence (Q8NCG7 whole entry, looked up): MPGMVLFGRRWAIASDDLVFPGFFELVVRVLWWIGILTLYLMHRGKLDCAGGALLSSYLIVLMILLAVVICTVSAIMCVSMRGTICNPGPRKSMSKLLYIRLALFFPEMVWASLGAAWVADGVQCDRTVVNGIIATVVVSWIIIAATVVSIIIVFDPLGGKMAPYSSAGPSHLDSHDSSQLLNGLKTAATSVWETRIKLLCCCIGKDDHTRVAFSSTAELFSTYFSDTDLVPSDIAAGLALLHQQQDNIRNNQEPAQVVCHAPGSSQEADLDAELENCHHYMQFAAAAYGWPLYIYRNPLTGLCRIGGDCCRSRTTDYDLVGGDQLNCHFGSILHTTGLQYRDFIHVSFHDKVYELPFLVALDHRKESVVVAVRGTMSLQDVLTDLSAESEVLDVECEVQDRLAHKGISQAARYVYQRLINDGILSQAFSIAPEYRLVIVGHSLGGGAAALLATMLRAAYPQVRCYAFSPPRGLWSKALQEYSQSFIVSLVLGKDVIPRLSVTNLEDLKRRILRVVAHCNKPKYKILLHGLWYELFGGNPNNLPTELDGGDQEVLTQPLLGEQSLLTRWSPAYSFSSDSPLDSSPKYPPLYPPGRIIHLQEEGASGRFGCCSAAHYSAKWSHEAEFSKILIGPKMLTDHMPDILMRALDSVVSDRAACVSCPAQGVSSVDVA
PAFAH1B3 FP inh: PAFAH1B3 enzyme inhibitors, primary screen, biochemical, fluorescence polarization, human; Platelet-activating factor acetylhydrolase IB subunit alpha1 (Homo sapiens), Q15102; recombinant PAFAH1B3, FP-rhodamine probe; inhibition, % at 3.39 µM; actives 0.28% (n = 340,000);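 active = inhibition above the screen-wide average of all tested compounds plus 3 SD, cut at about 25% in these data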;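 also: 0% = enzyme with DMSO only and 100% = wells lacking PAFAH1B3 protein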
PAFAH2 inh: PAFAH2 enzyme inhibitors, primary screen, biochemical, fluorescence polarization, human | Platelet-activating factor acetylhydrolase 2, cytoplasmic (Homo sapiens), Q99487 | actives 0.99% (n = 340,000) | recombinant PAFAH2, FP-rhodamine activity probe | inhibition, % at 3.39 µM;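 active = inhibition above the mean over all tested compounds plus 3 SD, cut at about 30% in these data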;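 also: inhibitors block probe labeling of enzyme so polarization drops; 0% = enzyme with DMSO and 100% = wells lacking PAFAH2 protein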
ATG4B inh: ATG4B protease inhibitors, primary screen, biochemical, fluorescence, uHTS; inhibition, % at 8.33 µM; Cysteine protease ATG4B (Homo sapiens), Q9Y4P1; actives 0.51% (n = 340,000); ATG4B cleavage of LC3-PLA2, NBD-HPC fluorescence, 1 h; in the data active = inhibition above about 40%
* marks the source's active call; other numbers are inactive results; nt = no result given.

SMILES	PAFAH1B2 FP inh	pPAFAH FP inh	DAGLB inhibitor	PAFAH1B3 FP inh	PAFAH2 inh	ATG4B inh
Cc1cc(NC(=O)C2(c3ccccc3)CCCC2)no1	25*	-4	0	5	4	0
COC(=O)CNC(=O)COC(=O)/C=C/c1ccc(F)cc1	-2	3	0	0	-2	10
O=C(CN1C(=O)NC2(CCCCCCC2)C1=O)NCc1ccccc1	7	4	-1	5	2	-6
O=C(Nc1ccccc1)C1=C[C@H](c2ccc3c(c2)OCO3)C[C@H](OCc2ccc(CO)cc2)O1	-3	7	-1	-5	-15	11
Cc1ccc(Cl)cc1NC(=O)C1C2CCC(O2)C1C(=O)O (stereo not drawn)	6	2	-2	7	-8	7
CCCOc1ccc(C(=O)ON=C2CCN(C)CC2)cc1	4	26*	-2	-4	78*	-7
Cc1ccc(NS(=O)(=O)c2ccc(N/N=C/c3ccncc3)c([N+](=O)[O-])c2)c(C)c1	-2	24	1	-6	7	-5
CN(C)c1ccc(NC(=O)CSc2nc3ccccc3c(=O)n2C2CCCCC2)cc1	4	34*	-2	12	1	21
O=C(NCCSCc1ccc(Cl)cc1)c1cccs1	25*	8	-1	12	1	8
CC(=O)c1cccc(NC(=O)NCCc2ccc(Cl)cc2)c1	27*	-2	-4	-4	2	5
COc1ccc(NS(=O)(=O)c2ccc(OC)c(N(C)S(=O)(=O)c3ccc(Cl)cc3)c2)cc1	1	28*	-1	-5	-2	-28
Cc1ccc(COc2ccc(/C=N/O)cc2)cc1	33*	1	-6	1	1	7
c1ccc(COc2ccccc2CNC23CC4CC(CC(C4)C2)C3)cc1	2	-4	3	4	-3	34
CCOCCCNC(=O)Cn1nc(Cc2ccncc2)c2ccccc2c1=O	8	2	-2	11	5	1
Cc1cccc(C(=O)O/N=C/c2ccc(Br)cc2)c1	37*	18	-20	0	73*	14
O=C(CSc1nnc(CNC(=O)c2ccco2)o1)Nc1ccc(F)cc1	6	4	-3	7	5	1
CSc1ncc(C(=O)Nc2cccc(C)c2C)c(C)n1	1	nt	-1	11	1	-2
O=C(Nc1cccc(Cl)c1)C1C2C=CC3(O2)C1C(=O)N(CCCN1CCCCC1)C3C(=O)NC1CCCCC1 (stereo not drawn)	6	4	2	11	-1	-2
O=C(C[C@@H]1C/C=C\C[C@@H](Cc2ccc(F)cc2)C(=O)OC[C@@H](Cc2c[nH]c3ccccc23)NC1=O)NCCO	21	25*	-2	6	3	-12
CCOC(=O)CSc1nc2sc(C)c(C)c2c(=O)n1C	7	3	-6	9	-5	-2
COc1ccc(C)cc1S(=O)(=O)NCC(c1ccco1)N1CCc2ccccc2C1 (stereo not drawn)	-3	1	-1	2	-3	-12
Cc1ccc(/C=C2\SC(=S)N(CCC(=O)N3CCOCC3)C2=O)cc1	1	-7	1	2	-4	2
O=C(CCSCCC(=O)NN=Cc1ccccc1O)NN=Cc1ccccc1O	11	nt	-1	2	-6	-18
COc1cc2c(cc1N)-c1ccc(N)cc1C2	0	nt	1	12	-2	4
Cc1ccccc1NC(=O)NCCc1ccc(Cl)cc1	29*	2	-3	4	7	-2
SMILES	PAFAH1B2 FP inh	pPAFAH FP inh	DAGLB inhibitor	PAFAH1B3 FP inh	PAFAH2 inh	ATG4B inh
Cc1cccc(N2CCN(S(=O)(=O)c3ccc(-c4ccc(=O)[nH]n4)o3)CC2)c1C	-1	-2	3	2	2	9
CCc1ccccc1Nc1nc(N)nc(CSCC(=O)Nc2ccc(C)c(C)c2)n1	9	3	1	0	2	-13
CC(C)c1cc(C(=O)N2CCCC(Nc3ccc(F)cc3)C2)n[nH]1 (stereo not drawn)	24*	3	-2	2	5	3
COc1cc(/C=C/C(=O)OCC(=O)NC(=O)C2COc3ccccc3O2)ccc1OC(F)F (stereo not drawn)	7	-2	-2	7	0	-4
[O-]/[N+](=N\Nc1ccc(Cl)cc1)c1ccccc1	2	nt	0	-7	0	6
Cc1ccc(-n2nnnc2SCCNS(=O)(=O)c2ccccc2)cc1C	-3	29*	-2	6	6	3
CCCC[C@@H]1C=C(C(=O)O)[C@H](c2ccc(Cl)c(Cl)c2)N1S(=O)(=O)c1ccc(C)cc1	26*	-1	8	9	2	19
Cc1cc(-c2nnc(CCC(=O)N(C)Cc3cccc4ccccc34)o2)no1	4	3	0	9	8	11
COc1ccc(CNC(=O)Cc2c(C(=O)O)[nH]c3ccccc23)cc1	25*	-3	1	12	5	-2
Cc1ccc(Oc2ccc(S(=O)(=O)Nc3ccc(C(=O)O)cc3)cc2)cc1	7	29*	4	0	-3	-4
CC1CCCC(NC(=O)COC(=O)CCC2CCCC2)C1C (stereo not drawn)	2	28*	-3	-4	-6	-10
CC(C)(C)c1ccc(C(=O)/C=C2\NC(=O)CS2)cc1	7	10	0	-2	12	4
N#Cc1c(SCC(=O)Nc2ccccc2C(F)(F)F)sc2c(O)cc(=O)[nH]c12	6	27*	7	9	7	0
CN(Cc1ccc(F)cc1)C(=O)c1cc(S(=O)(=O)N2CCCCC2)ccc1N1CCOCC1	5	nt	1	0	8	1
CCCC1/C(=N/O)CC(c2ccccc2)NC1c1ccccc1 (stereo not drawn)	5	27*	-5	2	-1	-4
Cc1cnc(C(=O)OCC(=O)NCc2cccc(Cl)c2)cn1	-1	1	-2	-4	3	2
O=c1ccc(NS(=O)(=O)c2ccc(Cl)cc2)cn1Cc1ccc(Cl)c(Cl)c1	28*	13	5	4	13	0
COc1ccc(S(=O)(=O)Nc2cccc(Cl)c2)cc1OC	5	10	0	7	4	11
COc1ccc(CNC(=O)CCCn2nc([N+](=O)[O-])cc2C)cc1	10	4	-1	6	-1	-3
